Records with an inconclusive call do not appear. Unmarked numbers belong to inactive results. Calls come from the whole dose curve; as a rule, active = well fitted curve in the direction sought with a large enough effect in the repeat runs; inconclusive = weak or mixed curves; inactive = no such curve, though single readings can be large; an effect the other way counts as inactive or inconclusive.
Assay: Human pregnane X receptor (PXR) small molecule agonists, qHTS cell viability counter screen (AID 1346977); note: nearly all actives have a fitted effect of over 50% in size
Details: PXR-Luc HepG2 viability, CellTiter-Fluor, 24 h; series mostly up to 92.4 µM; activity change, negative = cytotoxicity: at the top concentration
Method in brief: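 Same-well viability read: CellTiter-Fluor added after 23 hr compound exposure, fluorescence measured 1 hr later. Cells were PXR-Luc HepG2 seeded at 2,000/well in 5% charcoal-stripped FBS medium, rested 5 hr before dosing at 37 C.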
% is set by controls: 0 for no effect and ±100 for the full control effect.

SMILES	activity change, negative = cytotoxicity
C[C@@H](O)C(=O)O	12.6%
CC1c2ccccc2CN1NC(=O)c1ccc(Cl)c(S(N)(=O)=O)c1 (configuration not stated)	1.57% [at 42.5 µM]
O=C1CCC(=O)N1Cl	12.5%
C/C(CC(C)C)=N\O	-1.21%
CCC(C)C(=O)OCCc1ccccc1 (configuration not stated)	0.377%
CCOc1ccccc1OCC1CNCCO1 (configuration not stated)	-3.07% [at 42.5 µM]
COC(=O)c1cccc(Cl)c1	6.34%
Cc1ccc2c(c1)C(=O)c1ccccc1C2=O	-16.3%
C=C(C)c1cccc(C(C)(C)N=C=O)c1	-1.39%
CC1(C)Cc2cccc(N)c2O1	17.8%
O=C[O][Al]([O]C=O)[O]C=O	-1.3%
CC1CC(=O)CC(C)(C)C1 (configuration not stated)	16.9%
CC(C)Nc1ccccc1	5.26%
CCCCCCCCCCCCCCC(=O)NC(CO)CCCCCCCCCCCCCC (configuration not stated)	2.74%
CN(C)CCCCl	-1.82%
C[C@H]1[C@@H](c2ccccc2)NC(=O)N1C	-0.792%
CC(=O)OC1CCCCC1C(C)(C)C (configuration not stated)	-0.513%
O=C(O)[C@H](O)c1ccccc1	0.885% [at 42.5 µM]
COC(=O)CCCCC(=O)O	1.73%
C=CCSSCCC	-3.42%
CO/N=C(/C(=O)N[C@@H]1C(=O)N2C(C(=O)[O-])=C(C[n+]3ccn4ncccc43)CS[C@H]12)c1nsc(N)n1	12.2% [at 42.5 µM]
CC12CCC(C1)C(C)(C)C2O (configuration not stated)	5.23%
C/C=C(\C)C(C)=O	0.533%
CN(C)CCN(C)CCO	3.93%
C[C@]12CCC(=O)C=C1CC[C@H]1[C@@H]3CC[C@](O)(C(=O)CO)[C@@]3(C)C[C@H](O)[C@@]12F	15.1% [at 42.5 µM]
CCCC(=O)OC/C=C(\C)CCC=C(C)C	4.99%
CN1C[C@@H]2C[C@H]1CN2c1cc2c(cc1F)c(=O)c(C(=O)O)cn2C1CC1	-0.63% [at 19 µM]
CCC/C=C(\C=O)CC	4.36%
O=C1OCCO1	12.6%
CC1CCc2c(N3CCC(O)CC3)c(F)cc3c(=O)c(C(=O)O)cn1c23 (configuration not stated)	-3.78% [at 42.5 µM]

Assay: Caspase-3/7 induction in HepG2 cells by small molecules, qHTS assay (AID 1346978); note: nearly all actives have a fitted effect of over 15% in size
Details: HepG2 caspase-3/7 activation, Caspase-Glo luminescence, 17 h; series mostly up to 92.4 µM; caspase activation: at the top concentration
Method in brief: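 Wild-type HepG2 cells (2,000/well) were settled 5 h at 37 C, 5% CO2, then exposed to compounds in DMSO for 17 h. Caspase-3/7 activity was read by luminescence 30 min after adding Caspase-Glo 3/7 reagent at room temperature.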

SMILES	caspase activation
C[C@@H](O)C(=O)O	0.257%
CC1c2ccccc2CN1NC(=O)c1ccc(Cl)c(S(N)(=O)=O)c1 (configuration not stated)	-0.876% [at 42.5 µM]
O=C1CCC(=O)N1Cl	-0.172%
C/C(CC(C)C)=N\O	-0.28%
CCC(C)C(=O)OCCc1ccccc1 (configuration not stated)	-0.0312%
CC(=O)CCC1=C(C)CCCC1(C)C	0.413%
CCOc1ccccc1OCC1CNCCO1 (configuration not stated)	-0.341% [at 42.5 µM]
COC(=O)c1cccc(Cl)c1	-1.49%
Cc1ccc2c(c1)C(=O)c1ccccc1C2=O	-21.2%
C=C(C)c1cccc(C(C)(C)N=C=O)c1	0.113%
Cc1cc(C)c(C(=O)O)c(C)c1	0.715%
CCCSSCCC	0.572%
CC1(C)Cc2cccc(N)c2O1	0.367%
C=CCN1C[C@H](C(=O)N(CCCN(C)C)C(=O)NCC)C[C@@H]2c3cccc4[nH]cc(c34)C[C@H]21	0.33% [at 42.5 µM]
O=C[O][Al]([O]C=O)[O]C=O	0.151%
CC1CC(=O)CC(C)(C)C1 (configuration not stated)	-1.07%
CC(C)Nc1ccccc1	2.64%
CCCCCCCCCCCCCCC(=O)NC(CO)CCCCCCCCCCCCCC (configuration not stated)	-0.492%
CN(C)CCCCl	-0.896%

SMILES	caspase activation
C[C@H]1[C@@H](c2ccccc2)NC(=O)N1C	1.13%
CC(=O)OC1CCCCC1C(C)(C)C (configuration not stated)	0.297%
O=C(O)[C@H](O)c1ccccc1	-0.328% [at 42.5 µM]
COC(=O)CCCCC(=O)O	-0.544%
C=CCSSCCC	1.37%
CO/N=C(/C(=O)N[C@@H]1C(=O)N2C(C(=O)[O-])=C(C[n+]3ccn4ncccc43)CS[C@H]12)c1nsc(N)n1	4.99% [at 42.5 µM]
CC12CCC(C1)C(C)(C)C2O (configuration not stated)	-0.0453%
C/C=C(\C)C(C)=O	-0.0325%
CN(C)CCN(C)CCO	1.24%
C[C@]12CCC(=O)C=C1CC[C@H]1[C@@H]3CC[C@](O)(C(=O)CO)[C@@]3(C)C[C@H](O)[C@@]12F	-2.41% [at 42.5 µM]
CC1OCCC1=O (configuration not stated)	-1.38%
CCCC(=O)OC/C=C(\C)CCC=C(C)C	0.105%
C=CCCCCCCCCC(=O)OCCCC	0.442%
CN1C[C@@H]2C[C@H]1CN2c1cc2c(cc1F)c(=O)c(C(=O)O)cn2C1CC1	-0.0526% [at 19 µM]
CCC/C=C(\C=O)CC	1.29%
CC1(C)CC(OC(=O)CCCCCCCCC(=O)OC2CC(C)(C)NC(C)(C)C2)CC(C)(C)N1	0.485% [at 19 µM]
O=C1OCCO1	-0.0713%
CC1CCc2c(N3CCC(O)CC3)c(F)cc3c(=O)c(C(=O)O)cn1c23 (configuration not stated)	2.08% [at 42.5 µM]

Source: PubChem BioAssay (Tox21)
